Results on one sequence are retold here after PMC7862700, “An all-to-all approach to the identification of sequence-specific readers for epigenetic DNA modifications on cytosine”.

Experiment in all cases: DAPPL (digital affinity profiling via proximity ligation, sequencing); 10 mM Tris-HCl pH 7.5, 50 mM NaCl, 1 mM DTT, 4% glycerol, room temperature, 30 min; GST-TFs on glutathione beads, 16-mer random dsDNA library, 0.1% formaldehyde crosslink after washing; high values mean tight binding
The target in assay [1] is T1, FEV (Homo sapiens, UniProt Q99581 1-238).
T1 sequence: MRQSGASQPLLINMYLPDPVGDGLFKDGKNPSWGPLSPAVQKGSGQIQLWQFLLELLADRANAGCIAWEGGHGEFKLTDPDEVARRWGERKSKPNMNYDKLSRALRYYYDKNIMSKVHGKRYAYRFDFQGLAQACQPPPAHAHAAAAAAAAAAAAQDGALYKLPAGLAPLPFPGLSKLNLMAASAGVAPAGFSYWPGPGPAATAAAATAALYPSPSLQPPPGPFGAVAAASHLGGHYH
The settings on record: protein: recombinant; tags: N-terminal GST; dsDNA, one strand shown. The procedure, abridged: (§1)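 Binding signal is each hexamer's read frequency for a factor divided by its frequency in the tag-only sample. The factors were GST-fused human transcription factors from yeast, captured on glutathione beads, DNA-barcoded and pooled with that sample. Pools were incubated with 200 nmole of a random double-stranded 16-mer DNA library in Tris/NaCl/DTT/glycerol buffer at room temperature for 30 min, then washed, crosslinked with 0.1% formaldehyde, proximity-ligated with BsaI/T4 ligase (1 h, 37 °C), PCR-amplified and sequenced on an Illumina NextSeq500.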

For assay [2], the target named is ETV5 (Homo sapiens, UniProt P41161 1-510). The settings on record: protein: recombinant; tags: N-terminal GST; dsDNA, one strand shown. In outline:
as §1

In assay [3] the target is HSF1 (Homo sapiens, UniProt Q00613 1-529). The settings on record: protein: recombinant; tags: N-terminal GST; chain copies: 3; dsDNA, one strand shown. In outline: as §1
Sequence of HSF1 (Q00613 whole entry): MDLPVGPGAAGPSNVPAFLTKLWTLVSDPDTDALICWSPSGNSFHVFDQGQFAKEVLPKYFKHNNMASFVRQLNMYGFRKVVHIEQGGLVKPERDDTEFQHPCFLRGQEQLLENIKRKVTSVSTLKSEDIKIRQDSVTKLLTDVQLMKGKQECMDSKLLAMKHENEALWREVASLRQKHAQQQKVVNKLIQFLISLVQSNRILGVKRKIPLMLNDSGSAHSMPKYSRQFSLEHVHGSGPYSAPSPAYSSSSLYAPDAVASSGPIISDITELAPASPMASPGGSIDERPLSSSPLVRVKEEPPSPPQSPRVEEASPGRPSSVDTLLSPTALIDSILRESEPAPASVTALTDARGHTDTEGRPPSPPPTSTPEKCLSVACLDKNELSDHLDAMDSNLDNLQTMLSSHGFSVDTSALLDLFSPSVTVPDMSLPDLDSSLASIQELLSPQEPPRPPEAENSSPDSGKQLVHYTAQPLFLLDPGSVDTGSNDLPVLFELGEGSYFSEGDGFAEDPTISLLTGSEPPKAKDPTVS
In assay [4] the target is T2, SPIC (Homo sapiens, UniProt Q8N5J4 1-248).
T2 sequence: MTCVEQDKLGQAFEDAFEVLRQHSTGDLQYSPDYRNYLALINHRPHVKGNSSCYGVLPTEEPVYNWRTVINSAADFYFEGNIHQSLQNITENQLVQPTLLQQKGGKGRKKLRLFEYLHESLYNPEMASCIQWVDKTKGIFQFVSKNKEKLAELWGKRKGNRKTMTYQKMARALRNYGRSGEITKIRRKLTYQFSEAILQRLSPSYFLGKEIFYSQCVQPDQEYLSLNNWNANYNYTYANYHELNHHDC
The settings on record: protein: recombinant; tags: N-terminal GST; dsDNA, one strand shown. In outline: as §1

The target in assay [5] is ELF4 (Homo sapiens, UniProt Q99607 1-663). Particulars: protein: recombinant; tags: N-terminal GST; dsDNA, one strand shown. The procedure, abridged: as §1
Sequence of ELF4 (Q99607 whole entry): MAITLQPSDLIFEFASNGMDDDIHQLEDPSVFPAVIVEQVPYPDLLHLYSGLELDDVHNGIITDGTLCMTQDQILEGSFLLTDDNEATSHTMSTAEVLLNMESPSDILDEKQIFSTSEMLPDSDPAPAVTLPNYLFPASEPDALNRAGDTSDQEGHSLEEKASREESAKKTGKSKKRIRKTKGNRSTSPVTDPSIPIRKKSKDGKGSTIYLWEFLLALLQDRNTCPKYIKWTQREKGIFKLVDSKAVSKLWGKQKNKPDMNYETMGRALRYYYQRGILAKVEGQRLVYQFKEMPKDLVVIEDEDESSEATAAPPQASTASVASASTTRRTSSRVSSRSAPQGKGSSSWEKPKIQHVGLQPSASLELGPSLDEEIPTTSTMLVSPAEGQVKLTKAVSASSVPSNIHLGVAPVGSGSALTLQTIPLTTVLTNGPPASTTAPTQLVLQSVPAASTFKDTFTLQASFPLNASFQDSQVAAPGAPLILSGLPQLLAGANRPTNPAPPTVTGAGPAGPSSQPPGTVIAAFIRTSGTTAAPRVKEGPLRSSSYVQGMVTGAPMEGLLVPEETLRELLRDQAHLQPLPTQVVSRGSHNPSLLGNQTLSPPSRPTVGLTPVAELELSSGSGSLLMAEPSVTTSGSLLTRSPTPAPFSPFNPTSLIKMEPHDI
For assay [6], the target named is T3, ELK4 (Homo sapiens, UniProt P28324-2 1-405).
T3 sequence: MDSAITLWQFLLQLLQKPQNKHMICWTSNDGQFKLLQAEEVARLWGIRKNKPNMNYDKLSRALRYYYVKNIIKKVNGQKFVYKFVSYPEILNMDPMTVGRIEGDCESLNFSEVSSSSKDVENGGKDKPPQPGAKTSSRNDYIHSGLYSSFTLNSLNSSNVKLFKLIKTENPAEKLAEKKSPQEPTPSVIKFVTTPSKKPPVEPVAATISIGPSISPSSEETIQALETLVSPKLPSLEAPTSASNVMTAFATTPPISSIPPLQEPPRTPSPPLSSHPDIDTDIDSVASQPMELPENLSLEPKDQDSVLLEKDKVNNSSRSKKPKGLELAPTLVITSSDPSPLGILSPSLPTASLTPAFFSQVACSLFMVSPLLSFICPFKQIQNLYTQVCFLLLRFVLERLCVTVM
The settings on record: protein: recombinant; tags: N-terminal GST; dsDNA, one strand shown. In outline:
as §1

The target of assay [7] is T4, ETV2 (Homo sapiens, UniProt O00321 1-342).
T4 sequence: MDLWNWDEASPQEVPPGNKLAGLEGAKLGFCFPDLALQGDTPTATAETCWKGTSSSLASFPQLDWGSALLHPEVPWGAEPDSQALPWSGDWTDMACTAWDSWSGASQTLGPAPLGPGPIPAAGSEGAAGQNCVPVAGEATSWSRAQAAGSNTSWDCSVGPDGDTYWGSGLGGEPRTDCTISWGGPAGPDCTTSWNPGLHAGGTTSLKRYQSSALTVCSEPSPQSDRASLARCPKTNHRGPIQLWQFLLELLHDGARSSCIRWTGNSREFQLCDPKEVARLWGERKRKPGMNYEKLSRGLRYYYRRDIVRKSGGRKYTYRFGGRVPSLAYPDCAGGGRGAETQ
The settings on record: protein: recombinant; tags: N-terminal GST; dsDNA, one strand shown. In outline: as §1

Assay [8] deals with T5, ELF3 (Homo sapiens, UniProt P78545 1-371).
T5 sequence: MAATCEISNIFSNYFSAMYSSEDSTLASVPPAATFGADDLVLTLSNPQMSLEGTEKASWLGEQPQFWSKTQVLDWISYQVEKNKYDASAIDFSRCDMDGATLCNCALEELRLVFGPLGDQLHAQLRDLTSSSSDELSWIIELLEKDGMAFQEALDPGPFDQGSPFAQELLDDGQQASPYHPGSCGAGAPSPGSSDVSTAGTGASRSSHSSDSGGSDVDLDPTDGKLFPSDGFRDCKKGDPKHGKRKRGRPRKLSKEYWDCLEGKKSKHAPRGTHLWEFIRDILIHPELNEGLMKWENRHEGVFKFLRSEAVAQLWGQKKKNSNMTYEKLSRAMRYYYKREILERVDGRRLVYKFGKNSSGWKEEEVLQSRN
The settings on record: protein: recombinant; tags: N-terminal GST; dsDNA, one strand shown. In outline: as §1

Assay [9] deals with CRX (Homo sapiens, UniProt O43186 1-299). Particulars: protein: recombinant; tags: N-terminal GST; dsDNA, one strand shown. In outline:
as §1

For assay [10], the target named is ETV1 (Homo sapiens, UniProt P50549 1-477). The settings on record: protein: recombinant; tags: N-terminal GST; dsDNA, one strand shown. The procedure, abridged:
as §1

The target in assay [11] is T6, ERF (Homo sapiens, UniProt P50548 1-548).
T6 sequence: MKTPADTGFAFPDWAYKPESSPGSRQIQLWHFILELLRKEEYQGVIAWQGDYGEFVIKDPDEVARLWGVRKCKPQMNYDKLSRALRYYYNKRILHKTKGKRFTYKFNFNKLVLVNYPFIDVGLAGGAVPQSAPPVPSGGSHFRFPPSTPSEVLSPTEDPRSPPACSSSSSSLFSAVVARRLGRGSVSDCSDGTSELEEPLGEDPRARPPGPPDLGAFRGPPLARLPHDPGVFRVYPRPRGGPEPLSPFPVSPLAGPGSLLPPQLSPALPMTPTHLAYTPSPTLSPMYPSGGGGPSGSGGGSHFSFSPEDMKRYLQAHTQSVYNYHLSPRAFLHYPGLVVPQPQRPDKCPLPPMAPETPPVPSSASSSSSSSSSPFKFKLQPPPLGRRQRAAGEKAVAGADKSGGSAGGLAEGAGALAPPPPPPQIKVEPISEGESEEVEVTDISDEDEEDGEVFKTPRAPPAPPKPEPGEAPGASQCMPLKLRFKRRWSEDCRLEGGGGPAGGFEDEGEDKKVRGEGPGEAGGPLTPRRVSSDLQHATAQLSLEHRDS
Particulars: protein: recombinant; tags: N-terminal GST; dsDNA, one strand shown. In outline: as §1

Assay [12] deals with T7, ETV3L (Homo sapiens, UniProt Q6ZN32 1-361).
T7 sequence: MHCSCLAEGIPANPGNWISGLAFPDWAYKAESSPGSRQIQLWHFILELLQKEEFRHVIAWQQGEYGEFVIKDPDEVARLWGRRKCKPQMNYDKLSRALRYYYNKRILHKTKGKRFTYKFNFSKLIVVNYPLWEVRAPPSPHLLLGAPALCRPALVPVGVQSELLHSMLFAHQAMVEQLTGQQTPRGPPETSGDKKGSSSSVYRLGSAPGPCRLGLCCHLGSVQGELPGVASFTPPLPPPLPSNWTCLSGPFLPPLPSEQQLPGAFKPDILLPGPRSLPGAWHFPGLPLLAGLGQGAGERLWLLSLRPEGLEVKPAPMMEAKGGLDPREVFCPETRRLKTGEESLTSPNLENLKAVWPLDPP
The settings on record: protein: recombinant; tags: N-terminal GST; dsDNA, one strand shown. In outline:
as §1

In assay [13] the target is T8, ETS2 (Homo sapiens, UniProt P15036 1-469).
T8 sequence: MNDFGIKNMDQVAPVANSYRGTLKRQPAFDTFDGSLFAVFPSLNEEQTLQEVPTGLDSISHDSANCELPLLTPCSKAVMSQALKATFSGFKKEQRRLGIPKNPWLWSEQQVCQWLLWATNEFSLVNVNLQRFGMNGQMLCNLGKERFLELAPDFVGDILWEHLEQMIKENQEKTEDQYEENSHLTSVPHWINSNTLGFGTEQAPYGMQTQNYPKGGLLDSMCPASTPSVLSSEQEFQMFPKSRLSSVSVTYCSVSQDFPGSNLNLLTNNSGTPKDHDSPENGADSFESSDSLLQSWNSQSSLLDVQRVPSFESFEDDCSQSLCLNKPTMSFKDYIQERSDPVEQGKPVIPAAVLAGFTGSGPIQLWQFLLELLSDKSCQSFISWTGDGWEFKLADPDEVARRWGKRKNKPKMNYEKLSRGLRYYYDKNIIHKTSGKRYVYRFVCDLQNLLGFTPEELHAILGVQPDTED
The settings on record: protein: recombinant; tags: N-terminal GST; dsDNA, one strand shown. The procedure, abridged: as §1

Assay [14] deals with T9, SPDEF (Homo sapiens, UniProt O95238 1-335).
T9 sequence: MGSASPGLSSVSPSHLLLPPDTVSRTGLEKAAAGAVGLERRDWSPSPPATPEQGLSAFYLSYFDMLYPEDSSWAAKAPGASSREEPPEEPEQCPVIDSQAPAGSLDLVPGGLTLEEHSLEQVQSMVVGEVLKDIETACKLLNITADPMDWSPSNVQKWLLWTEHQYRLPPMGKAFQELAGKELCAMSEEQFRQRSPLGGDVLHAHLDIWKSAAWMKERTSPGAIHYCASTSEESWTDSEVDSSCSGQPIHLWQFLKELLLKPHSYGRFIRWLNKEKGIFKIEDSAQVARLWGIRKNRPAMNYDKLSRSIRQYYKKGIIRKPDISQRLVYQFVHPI
Particulars: protein: recombinant; tags: N-terminal GST; dsDNA, one strand shown. In outline: as §1

For assay [15], the target named is T10, ETV7 (Homo sapiens, UniProt Q9Y603 1-341).
T10 sequence: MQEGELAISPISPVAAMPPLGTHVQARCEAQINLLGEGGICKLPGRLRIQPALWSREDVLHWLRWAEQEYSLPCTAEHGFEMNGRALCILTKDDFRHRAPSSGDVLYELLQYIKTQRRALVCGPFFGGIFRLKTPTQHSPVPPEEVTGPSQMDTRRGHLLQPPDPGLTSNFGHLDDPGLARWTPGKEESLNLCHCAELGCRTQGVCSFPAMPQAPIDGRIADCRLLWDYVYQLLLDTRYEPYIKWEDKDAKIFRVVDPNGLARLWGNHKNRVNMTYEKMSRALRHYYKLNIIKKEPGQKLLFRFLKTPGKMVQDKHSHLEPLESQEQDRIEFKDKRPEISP
The settings on record: protein: recombinant; tags: N-terminal GST; dsDNA, one strand shown. In outline: as §1

The target of assay [16] is T11, ELF5 (Homo sapiens, UniProt Q9UKW6-2 1-255).
T11 sequence: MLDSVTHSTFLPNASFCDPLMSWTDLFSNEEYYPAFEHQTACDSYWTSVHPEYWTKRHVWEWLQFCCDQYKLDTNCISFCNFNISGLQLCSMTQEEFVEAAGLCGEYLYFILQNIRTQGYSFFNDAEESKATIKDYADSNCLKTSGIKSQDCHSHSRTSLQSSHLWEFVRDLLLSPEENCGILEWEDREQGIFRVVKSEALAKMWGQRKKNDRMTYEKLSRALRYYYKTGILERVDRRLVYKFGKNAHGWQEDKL
The settings on record: protein: recombinant; tags: N-terminal GST; dsDNA, one strand shown. The procedure, abridged: as §1

In assay [17] the target is T12, ETV3 (Homo sapiens, UniProt P41162-2 1-143).
T12 sequence: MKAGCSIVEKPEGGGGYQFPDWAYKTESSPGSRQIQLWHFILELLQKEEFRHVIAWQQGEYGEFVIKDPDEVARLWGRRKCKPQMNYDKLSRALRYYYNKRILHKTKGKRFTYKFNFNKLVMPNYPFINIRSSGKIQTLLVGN
The settings on record: protein: recombinant; tags: N-terminal GST; dsDNA, one strand shown. The procedure, abridged: as §1

The target of assay [18] is ETV6 (Homo sapiens, UniProt P41212 1-452). Particulars: protein: recombinant; tags: N-terminal GST; dsDNA, one strand shown. The procedure, abridged: as §1
Sequence of ETV6 (P41212 whole entry): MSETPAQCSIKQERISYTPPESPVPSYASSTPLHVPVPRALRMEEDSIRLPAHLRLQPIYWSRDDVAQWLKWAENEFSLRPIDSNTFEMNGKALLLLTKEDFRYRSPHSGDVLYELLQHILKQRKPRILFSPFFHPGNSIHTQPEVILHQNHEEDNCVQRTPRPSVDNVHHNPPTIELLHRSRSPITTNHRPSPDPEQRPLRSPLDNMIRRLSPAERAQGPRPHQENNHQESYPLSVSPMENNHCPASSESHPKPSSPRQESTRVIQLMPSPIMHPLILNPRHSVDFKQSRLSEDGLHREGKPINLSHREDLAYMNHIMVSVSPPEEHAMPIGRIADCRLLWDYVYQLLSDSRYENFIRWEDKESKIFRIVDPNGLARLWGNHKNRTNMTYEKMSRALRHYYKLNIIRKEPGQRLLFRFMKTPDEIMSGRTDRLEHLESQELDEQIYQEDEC

Sequence of ETV5 (P41161 whole entry): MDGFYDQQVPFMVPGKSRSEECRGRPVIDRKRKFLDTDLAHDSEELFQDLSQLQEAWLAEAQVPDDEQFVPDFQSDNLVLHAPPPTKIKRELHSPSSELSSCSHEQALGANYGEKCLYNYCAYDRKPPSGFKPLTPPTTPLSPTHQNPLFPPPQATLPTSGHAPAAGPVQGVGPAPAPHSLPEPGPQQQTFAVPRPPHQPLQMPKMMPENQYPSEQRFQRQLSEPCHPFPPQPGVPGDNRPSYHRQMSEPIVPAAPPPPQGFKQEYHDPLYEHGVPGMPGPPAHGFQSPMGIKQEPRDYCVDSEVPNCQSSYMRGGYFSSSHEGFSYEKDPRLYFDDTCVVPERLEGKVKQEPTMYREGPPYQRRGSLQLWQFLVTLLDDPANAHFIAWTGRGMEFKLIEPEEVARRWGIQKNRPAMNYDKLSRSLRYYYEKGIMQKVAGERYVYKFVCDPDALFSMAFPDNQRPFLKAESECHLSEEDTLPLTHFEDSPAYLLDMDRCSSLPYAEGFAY
Sequence of CRX (O43186 whole entry): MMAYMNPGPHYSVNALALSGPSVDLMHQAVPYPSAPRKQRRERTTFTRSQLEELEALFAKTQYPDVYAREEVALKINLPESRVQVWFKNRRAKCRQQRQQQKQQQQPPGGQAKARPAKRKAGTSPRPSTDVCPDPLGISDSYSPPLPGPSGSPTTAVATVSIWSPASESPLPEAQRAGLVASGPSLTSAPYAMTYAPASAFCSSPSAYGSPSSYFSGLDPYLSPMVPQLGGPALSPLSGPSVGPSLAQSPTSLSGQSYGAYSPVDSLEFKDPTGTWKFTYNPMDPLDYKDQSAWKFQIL
Sequence of ETV1 (P50549 whole entry): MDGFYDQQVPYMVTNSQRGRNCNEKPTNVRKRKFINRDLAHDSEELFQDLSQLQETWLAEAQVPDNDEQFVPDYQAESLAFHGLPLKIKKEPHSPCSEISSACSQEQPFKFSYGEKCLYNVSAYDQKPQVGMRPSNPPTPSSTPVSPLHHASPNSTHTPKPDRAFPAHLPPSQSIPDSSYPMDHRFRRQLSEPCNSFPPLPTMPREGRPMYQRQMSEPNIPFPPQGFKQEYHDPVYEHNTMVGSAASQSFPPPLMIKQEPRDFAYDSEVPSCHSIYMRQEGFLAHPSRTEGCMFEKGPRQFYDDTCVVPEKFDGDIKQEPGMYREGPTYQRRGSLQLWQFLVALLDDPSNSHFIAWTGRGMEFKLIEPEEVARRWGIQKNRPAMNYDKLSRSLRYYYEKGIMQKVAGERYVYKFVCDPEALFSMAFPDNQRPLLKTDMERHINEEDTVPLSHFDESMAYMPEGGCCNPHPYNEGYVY

Turning to CCTACT, the binding signal in assay [1] was 1.62 fold enrichment (6-mer frequency, TF over GST control); in [2], 1.57 fold enrichment (6-mer frequency, TF over GST control); in assay [3] it was 1.48 fold enrichment (6-mer frequency, TF over GST control); in assay [4], 1.64 fold enrichment (6-mer frequency, TF over GST control); in assay [5], 1.7 fold enrichment (6-mer frequency, TF over GST control); in assay [6] it was 1.76 fold enrichment (6-mer frequency, TF over GST control). The binding signal in [7] is 1.61 fold enrichment (6-mer frequency, TF over GST control); in assay [8] it was 1.41 fold enrichment (6-mer frequency, TF over GST control); in assay [9], 1.61 fold enrichment (6-mer frequency, TF over GST control); in assay [10], 1.49 fold enrichment (6-mer frequency, TF over GST control); in assay [11], 1.7 fold enrichment (6-mer frequency, TF over GST control); in assay [12], 1.53 fold enrichment (6-mer frequency, TF over GST control). The binding signal is 1.7 fold enrichment (6-mer frequency, TF over GST control) in [13]; 1.49 fold enrichment (6-mer frequency, TF over GST control) in [14]; 1.35 fold enrichment (6-mer frequency, TF over GST control) in assay [15]; 1.82 fold enrichment (6-mer frequency, TF over GST control) in assay [16]; 1.77 fold enrichment (6-mer frequency, TF over GST control) in assay [17]; 1.73 fold enrichment (6-mer frequency, TF over GST control) in assay [18].
